Screening data: PubChem BioAssay, National Center for Advancing Translational Sciences (NCATS)
An excerpt weighted towards active compounds, which were near 11% of everything screened.
ALDH1A1 block = qHTS Assay for Inhibitors of Aldehyde Dehydrogenase 1 (ALDH1A1). Aldehyde dehydrogenase 1A1 (Homo sapiens), P00352. Purified ALDH1A1, NADH fluorescence, propionaldehyde substrate. Potency, µM (top dose mostly 75.3 µM), for the others: at the top dose activity, negative = inhibition, actives largely listed as inhibitors. 7.3% of 220,000 active. AID 1030, 2008;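 note: potency is the fitted concentration of half-maximal effect; plate controls were no enzyme wells and a reference inhibitor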
ALOX12 inhib = qHTS Assay for Inhibitors of 12-hLO (12-human lipoxygenase); Polyunsaturated fatty acid lipoxygenase ALOX12 (Homo sapiens), P18054; purified 12-hLO, xylenol orange hydroperoxide absorbance; Potency, µM (highest dose often 57.1 µM), without a hit: top-dose activity change, negative = inhibition, most hits filed as inhibitors; 0.12% of 150,000 active; AID 1452, 2008; active = well fitted curve in the direction sought with a large enough effect; inconclusive = small, poorly fitted or top-dose-only effect, or another doubt; inactive = no such curve, though single readings can be large; an effect the other way counts as inactive or inconclusive; note: potency is the fitted concentration of half-maximal effect; nearly all actives have a fitted effect of over 55% in size
Target sequence (P18054 whole entry, looked up): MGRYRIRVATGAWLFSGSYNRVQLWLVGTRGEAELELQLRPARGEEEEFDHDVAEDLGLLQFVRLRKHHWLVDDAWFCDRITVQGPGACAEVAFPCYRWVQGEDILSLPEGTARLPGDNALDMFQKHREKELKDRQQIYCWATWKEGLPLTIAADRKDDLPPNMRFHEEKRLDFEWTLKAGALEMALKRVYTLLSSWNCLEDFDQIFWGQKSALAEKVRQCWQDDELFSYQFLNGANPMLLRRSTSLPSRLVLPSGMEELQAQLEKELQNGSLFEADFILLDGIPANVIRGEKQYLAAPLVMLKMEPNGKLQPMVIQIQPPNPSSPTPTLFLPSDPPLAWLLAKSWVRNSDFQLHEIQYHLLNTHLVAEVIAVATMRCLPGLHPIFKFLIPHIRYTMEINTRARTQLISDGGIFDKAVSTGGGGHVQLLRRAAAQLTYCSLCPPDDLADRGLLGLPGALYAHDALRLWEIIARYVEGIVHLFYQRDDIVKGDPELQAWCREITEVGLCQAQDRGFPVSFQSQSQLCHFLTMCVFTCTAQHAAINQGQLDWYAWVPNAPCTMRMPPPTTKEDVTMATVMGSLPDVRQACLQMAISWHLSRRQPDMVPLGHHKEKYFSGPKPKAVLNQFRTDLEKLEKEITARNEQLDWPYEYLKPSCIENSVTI
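150 nM 12hLO, 25 mM Hepes pH 7.0 + 0.01% Triton X-100; cpd preinc 15 min RT; 40 uM arachidonic acid, 30 min RT; Fe-XO 30 min; A573/A405 ratio as read-out.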
HPGD inh = qHTS Assay for Inhibitors of HPGD (15-Hydroxyprostaglandin Dehydrogenase); purified HPGD, NADH fluorescence kinetic, PGE2 substrate; 15-hydroxyprostaglandin dehydrogenase [NAD(+)] (Homo sapiens), P15428; AID 894, 2007; 4.3% of 150,000 active; Potency, µM, for the others: at the highest dose activity change, negative = inhibition, hits mostly inhibitors; note: potency is the fitted concentration of half-maximal effect
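20 nM HPGD preincubated 15 min at room temperature with compound in 50 mM Tris-HCl pH 8, 0.01% Tween 20. Started with 1 mM NAD+ and 30 uM prostaglandin E2; NADH fluorescence (360/450 nm) read 5 times over 30-s intervals, last minus first.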
IMPase Li cell = qHTS Assay for Identifying the Cell-Membrane Permeable IMPase Inhibitors: Potentiation with Lithium; CHO-M1 cells, IP1 TR-FRET (IP-One), carbachol + lithium; Potency, µM (highest dose often 59.4 µM), for the others: top-dose activity, negative = IMPase inhibition, actives largely listed as inhibitors; 0.35% of 210,000 active; AID 1457, 2008; active = well fitted curve in the direction sought with a large enough effect; inconclusive = small, poorly fitted or top-dose-only effect, or another doubt; inactive = no such curve, though single readings can be large; an effect the other way counts as inactive or inconclusive;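 note: IP1 builds up when IMPase is blocked and the TR-FRET signal falls; potency is the fitted concentration of half-maximal effect; plate controls were basal vehicle for no effect and high inhibitor control for full effect; nearly all actives have a fitted effect of over 50% in size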
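Concentration–response in CHO-M1 cells, lithium-potentiated; 30 min at 37C. IP1 detected by competitive TR-FRET after 10 min lysis at RT. Hill-fitted AC50.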
PNC inhibitor = High Content Assay for Compounds that inhibit the Assembly of the Perinucleolar Compartment; 3.1% of 140,000 active; PC3M PTB-GFP, PNC prevalence imaging, 16 h; active compounds read low; activity change (PNC), negative = inhibition, % at 10 µM;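 active = readout at or below -70, meaning at least 70% loss of cells showing the perinucleolar compartment, a nuclear body marking cancer cells; inconclusive = readout between -30 and a set limit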;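 note: plate controls were DMSO wells for no effect and camptothecin positive control wells for full effect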
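Read-out is percentage of cells bearing a perinucleolar compartment, from automated 20x imaging of fixed, Hoechst-stained PC3M PTB-GFP cells. Cells were seeded 4 h, then exposed 16 h to compound (23 nl of library stock) in duplicate plates.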
IMPase inh = qHTS Assay for Identifying the Cell-Membrane Permeable IMPase Inhibitors | Inositol monophosphatase 1 (Rattus norvegicus), P97697 | CHO-M1 cells, IP1 accumulation, HTRF TR-FRET ratio | inhibition (IP1 accumulation), % at 46.1 µM | 120,000 tested, under 10 active | AID 901, 2007; active = well fitted curve in the direction sought with a large enough effect in the signal ratio, not every such curve was filed as active; inconclusive = small, poorly fitted or top-dose-only effect, or a change in a side signal; inactive = no such curve, though single readings can be large or run the other way; the % refers to the signal ratio;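 note: cells stimulated with carbachol in lithium chloride buffer; plate controls were DMSO basal wells for no effect and reference inhibitor wells for full effect; higher means more IMPase inhibition seen as more IP1 and lower FRET ratio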
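CHO-M1 cells (CHO stably expressing M1 receptor), compound up to 46 uM final, stimulated with carbachol (50 uM as added) in buffer with 50mM LiCl, pH 7.4, 30 min at 37C. Cytosolic IP1 read by TR-FRET; AC50 from Hill fits.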
Numbers without * were called inactive; [ ] = another dose, or the depositor's remark. Unless noted, calls come from the whole dose curve; as a rule, active = well fitted inhibition curve with a large enough effect (not every such curve was filed as active); inconclusive = small, poorly fitted or top-dose-only effect, or another doubt; inactive = no such curve, though single readings can be large or run the other way. Unless noted, % is set by controls: 0 for no effect and ±100 for the full control effect.

For Cc1nc(SCC(=O)c2ccccc2)c(C#N)c(-c2ccco2)c1C(=O)NCc1ccco1 the results were ALDH1A1 block 10µM*, ALOX12 inhib -6%, HPGD inh -21%, IMPase Li cell 15%[38.3 µM], PNC inhibitor 31 and IMPase inh 5.
CCc1nnc(NS(=O)(=O)c2ccc(N/C=C/C(=O)c3ccc(C)cc3)cc2)s1 was read as ALDH1A1 block inconclusive, ALOX12 inhib -1%, HPGD inh 18µM*, IMPase Li cell 8% and PNC inhibitor -9.
Screening C=C(C)C(O)/C=C/c1ccc(C)cc1 (stereo not given) returned ALDH1A1 block -1%[13.5 µM].
Screening CN(C)c1ccc(-c2cncnc2NCCc2cnc[nH]2)cc1 returned ALDH1A1 block inconclusive and IMPase Li cell 20%.
For NS(=O)(=O)c1ccc(N=Nc2cc3ccccc3c(C(=O)O)c2O)cc1 the results were ALDH1A1 block 10%[13.5 µM], ALOX12 inhib -1%[11.4 µM], HPGD inh -15% and IMPase Li cell -14%.
`Cc1c(N2C(=O)/C(=C/c3ccccc3)SC2=S)c(=O)n(-c2ccccc2)n1C` gave ALDH1A1 block 4%, ALOX12 inhib -1%, HPGD inh -8%, IMPase Li cell 22%[38.3 µM], PNC inhibitor 28 and IMPase inh 9.
CCCCC1=CC2=C(c3ccco3)C(=O)C(C)(OC(=O)c3ccc(OC)cc3)C(=O)C2=CN1Cc1ccc2c(c1)OCO2 (stereo not given) was read as ALDH1A1 block 3.5µM*, ALOX12 inhib -16%[11.4 µM], HPGD inh -8% and IMPase Li cell -19%.
Screening CC1=NCCN1S(=O)(=O)c1cc([N+](=O)[O-])ccc1Cl returned ALDH1A1 block 7.9µM* and IMPase Li cell 2%.
For Cc1cc(C)cc(NC(=O)c2ccc([N+](=O)[O-])o2)c1 the results were ALDH1A1 block -3% and IMPase Li cell -7%.
CC1(C)Cc2ccccc2-c2nnnn21 was read as ALDH1A1 block 11µM*, ALOX12 inhib -3%, HPGD inh -8%, IMPase Li cell 23%[38.3 µM], PNC inhibitor inconclusive and IMPase inh 2.
Screening CCOC(=O)c1oc2ccccc2c1CN1CCN(C(=O)c2ccccc2)CC1 returned ALDH1A1 block 20µM*, ALOX12 inhib -4%, HPGD inh 0%, IMPase Li cell 10%, PNC inhibitor -109* and IMPase inh 13.
For O=c1c2cc(Br)cc(Br)c2oc2nc3n(c(=O)c12)CCCS3 the results were ALDH1A1 block inconclusive, ALOX12 inhib -7%, HPGD inh inconclusive, IMPase Li cell 5%[38.3 µM], PNC inhibitor 30 and IMPase inh inconclusive.
`C/C(CC(C)(C)c1ccccc1)=N\NS(=O)(=O)c1ccccc1` gave ALDH1A1 block 13µM* and IMPase Li cell 17%.
For O=S(=O)(CCN1CCN(C(c2ccccc2)c2ccccc2)CC1)C(F)(F)F the results were ALDH1A1 block 0.35µM*, ALOX12 inhib -3%, HPGD inh -6%, IMPase Li cell 28%[38.3 µM], PNC inhibitor 27 and IMPase inh 20.
Screening COc1cc(/C=C(\NC(C)=O)C(=O)NC(C)(C)C)ccc1OC(C)=O returned ALDH1A1 block 9%, ALOX12 inhib 0%, HPGD inh -16%, IMPase Li cell 6% and PNC inhibitor 84.
CC(C)(C)c1ccc(-c2nnc3sc(-c4ccncc4)nn23)cc1 was read as ALDH1A1 block 13µM*, ALOX12 inhib -1%, HPGD inh inconclusive, IMPase Li cell 26%[38.3 µM], PNC inhibitor 14 and IMPase inh -1.
For Cn1c(Oc2ccccc2)c(C=O)c2ccccc21 the results were ALDH1A1 block -6%, ALOX12 inhib 4%, HPGD inh -12%, IMPase Li cell 3%[38.3 µM], PNC inhibitor 22 and IMPase inh -2.
`COc1ccccc1Nc1nnc(SCC(=O)N2CC(=O)Nc3ccccc32)s1` gave ALDH1A1 block -3%, ALOX12 inhib 2%, PNC inhibitor -4 and IMPase inh -3.
For O=C1CSC(=S)N1/N=C\c1ccc(Cl)c([N+](=O)[O-])c1 the results were ALDH1A1 block -16%[13.5 µM], ALOX12 inhib -5%[11.4 µM], HPGD inh -18% and IMPase Li cell 12%.
CC(C)Nc1nnc(SCC(=O)NCc2ccc3c(c2)OCO3)s1 was read as ALDH1A1 block 18µM* and IMPase Li cell 5%.
`COc1ccc(C(=O)N2CCC3(CCCN(c4cccc(-c5ccccc5)c4)C3)CC2)cc1` gave ALDH1A1 block 22µM*, ALOX12 inhib -10%, HPGD inh -23% and IMPase Li cell -5%.
For Cc1ccc(OCCCn2c(-c3ccc(Cl)cc3)nc3ccccc3c2=O)cc1C the results were IMPase inh -8.
COC(=O)C1=C(C)N(Cc2ccccc2)C2=C3C(=O)OCCC3[C@@](O)(C(=O)OC)C(=O)N2C1c1ccccc1 (stereo not given in full) was read as ALDH1A1 block 7%[13.5 µM].
For COC(=O)C1=C(C)NC(=S)NC1c1ccc(-c2cccc(Cl)c2)o1 (stereo not given) the results were ALDH1A1 block 2µM*, ALOX12 inhib inconclusive, HPGD inh -28%, IMPase Li cell 1% and PNC inhibitor -8.
COc1cc(NC(=O)c2cc(Cl)ccc2Cl)ccc1NC(=O)c1cc2ccccc2o1 was read as IMPase inh -15.
